Experimental data: the supplement of paper PMC3334620
Whole data set: some 33,000 sequences, median “E-score (-0.5 to 0.5)” near -0.011, cut for the highest 2% near 0.28. The full list was thinned out, with the highest values kept by preference.

target: T1, Gcr1 (UniProt P07261); assay: PBM E-score (8-mer binding enrichment) (E-score (-0.5 to 0.5)); higher = stronger / more preferred TF binding; conditions: protein concentration: 100 nM; construct: GST-full length
T1 sequence: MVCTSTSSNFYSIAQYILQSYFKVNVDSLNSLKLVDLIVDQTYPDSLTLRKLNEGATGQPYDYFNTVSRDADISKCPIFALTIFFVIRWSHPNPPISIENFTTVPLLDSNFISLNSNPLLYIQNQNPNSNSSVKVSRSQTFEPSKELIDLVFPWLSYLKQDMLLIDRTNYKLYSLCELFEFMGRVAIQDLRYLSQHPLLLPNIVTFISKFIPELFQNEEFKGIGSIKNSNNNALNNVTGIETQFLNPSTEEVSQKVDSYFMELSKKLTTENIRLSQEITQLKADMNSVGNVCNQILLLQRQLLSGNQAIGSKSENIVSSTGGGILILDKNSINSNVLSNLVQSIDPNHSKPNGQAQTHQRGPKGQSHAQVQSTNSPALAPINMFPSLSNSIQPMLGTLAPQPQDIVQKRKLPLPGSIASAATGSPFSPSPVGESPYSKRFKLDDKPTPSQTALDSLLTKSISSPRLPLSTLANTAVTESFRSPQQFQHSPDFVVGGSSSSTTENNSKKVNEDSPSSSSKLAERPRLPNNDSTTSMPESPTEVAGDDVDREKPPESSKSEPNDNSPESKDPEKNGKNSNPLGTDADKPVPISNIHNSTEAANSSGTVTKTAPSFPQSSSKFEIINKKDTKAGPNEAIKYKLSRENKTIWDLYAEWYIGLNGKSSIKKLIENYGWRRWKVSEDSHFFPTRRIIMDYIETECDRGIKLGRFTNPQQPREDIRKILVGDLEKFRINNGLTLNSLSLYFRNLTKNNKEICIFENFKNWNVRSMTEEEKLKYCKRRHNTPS
Protocol: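 Universal 'all 10-mer' protein binding microarrays (Agilent AMADID 015681) probed with GST-tagged S. cerevisiae TFs (full-length or DBD) made by in vitro transcription/translation (PURExpress), about 100-200 nM. Bound TF was detected with fluorescent anti-GST. Each ungapped 8-mer (which stands for itself and its reverse complement) is scored by the PBM enrichment score (E-score), a modified Wilcoxon-Mann-Whitney statistic from -0.5 to +0.5, computed with the Universal PBM Analysis Suite. Scale: above 0.35 generally sequence-specific binding.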

Compared with GGCACTCA, AACGTCTT is higher in “PBM E-score” value: -0.189 for the first, 0.158 for the second.

Compared with AGCAAGTA, AGAATACG is higher in “PBM E-score” value: -0.149 for the first, 0.182 for the second.

Going from TAGCCTCA to CAACCAAG, the “PBM E-score” value rises from -0.053 to 0.0892.

First: CAACCAAA
Second: CAACCAAC
The “PBM E-score” value of the first is higher: 0.313 for the first, -0.102 for the second.

Going from AGCCAAGC to CAAACTGA, the “PBM E-score” value rises from -0.0873 to 0.105.

First: GCCGGAAC
Second: CGCCATTC
The “PBM E-score” value of the first is higher: 0.247 for the first, 0.0469 for the second.

Going from CGAGTCCA to GGAGTCCA, the “PBM E-score” value rises from -0.051 to 0.344.

Going from TGAGTCCA to GGAGTCCC, the “PBM E-score” value rises from 0.146 to 0.286.

Compared with AGAGTCCC, CGAGTCCC is higher in “PBM E-score” value: 0.0617 for the first, 0.168 for the second.

First: GCCGAGTA
Second: ACCGGGCT
The “PBM E-score” value of the first is higher: 0.115 for the first, 0.113 for the second.

First: GCTTACCA
Second: ACGCTTGA
The “PBM E-score” value of the first is lower: -0.193 for the first, 0.0746 for the second.

Going from GCGGAACA to CCGGAACA, the “PBM E-score” value rises from -0.172 to -0.0359.

Going from CCGGAACG to ACGGAACC, the “PBM E-score” value rises from -0.0389 to 0.0697.

Compared with GCGGAACC, CCGGAACC is lower in “PBM E-score” value: 0.341 for the first, 0.325 for the second.

Compared with CATTGTTC, CCAAACAA is higher in “PBM E-score” value: -0.0803 for the first, 0.213 for the second.

Going from CAGTGGTA to AAGCCTTC, the “PBM E-score” value falls from 0.115 to -0.191.

Compared with CCTCGGTC, AAGGGAAC is higher in “PBM E-score” value: -0.223 for the first, 0.0126 for the second.

First: CCACTAAG
Second: ACACTAGG
The “PBM E-score” value of the first is higher: 0.374 for the first, -0.176 for the second.

Going from CCACTATC to ACACTATC, the “PBM E-score” value falls from 0.368 to -0.0774.

Going from ACACTAAG to CCACTACC, the “PBM E-score” value rises from -0.00776 to 0.125.

First: CCACTAGG
Second: CCACTACG
The “PBM E-score” value of the first is lower: 0.287 for the first, 0.323 for the second.

First: CCACTACA
Second: CCACTAGA
The “PBM E-score” value of the first is lower: 0.194 for the first, 0.235 for the second.

Compared with CCACTAAC, CCACTATA is higher in “PBM E-score” value: 0.21 for the first, 0.276 for the second.

Compared with CACCATAC, ACCTGTGG is lower in “PBM E-score” value: 0.0726 for the first, -0.0729 for the second.

Compared with GCTTGGAA, CGGGGTCA is higher in “PBM E-score” value: -0.114 for the first, -0.096 for the second.

Compared with AAGAAACC, AGGCGTAA is lower in “PBM E-score” value: 0.0595 for the first, 0.0474 for the second.

Going from GACGCATA to CCACTAAA, the “PBM E-score” value rises from 0.141 to 0.314.

Going from TCACTAAA to GCACTAAA, the “PBM E-score” value falls from 0.134 to 0.0118.

Going from CCCCGTCG to CCCGATGC, the “PBM E-score” value falls from 0.00224 to -0.124.

Compared with AGGGATAT, GTATGCGA is higher in “PBM E-score” value: -0.234 for the first, 0.291 for the second.

Compared with ATATGCGA, CTATGCGA is lower in “PBM E-score” value: 0.0152 for the first, -0.14 for the second.

First: ATTAGTGA
Second: ATTAGTGC
The “PBM E-score” value of the first is higher: 0.0812 for the first, -0.00168 for the second.

Compared with AATAGTGC, ATTAGTGG is higher in “PBM E-score” value: -0.175 for the first, 0.388 for the second.

First: AATAGTGA
Second: AATAGTGG
The “PBM E-score” value of the first is lower: 0.0209 for the first, 0.425 for the second.

First: GAGCGAAC
Second: TCCATAGA
The “PBM E-score” value of the first is lower: -0.28 for the first, 0.203 for the second.

First: CGTAAGAA
Second: CTAAAGAC
The “PBM E-score” value of the first is lower: -0.113 for the first, -0.0627 for the second.

Going from AAAAGGAC to AAAAGGAA, the “PBM E-score” value rises from 0.0425 to 0.361.

First: GAAAGGAA
Second: AAAAGGAT
The “PBM E-score” value of the first is higher: 0.0552 for the first, -0.00496 for the second.

Compared with CAAAGGAA, TAAAGGAA is higher in “PBM E-score” value: 0.104 for the first, 0.314 for the second.

Compared with AATCTCGC, GCTGGTAA is higher in “PBM E-score” value: -0.0134 for the first, 0.122 for the second.

Compared with ATAGGTCG, ATTTTACG is higher in “PBM E-score” value: 0.0752 for the first, 0.337 for the second.

Compared with ATTTTACC, AATTTACG is higher in “PBM E-score” value: 0.0326 for the first, 0.0625 for the second.

First: GATAACAC
Second: GTGTCCAA
The “PBM E-score” value of the first is lower: -0.12 for the first, 0.0511 for the second.

Compared with ACTGGACG, ACTGGATG is higher in “PBM E-score” value: 0.303 for the first, 0.326 for the second.

Going from ACTGGACT to ACTGGACA, the “PBM E-score” value falls from 0.134 to 0.0644.

First: ACTGGATC
Second: CCTGGATC
The “PBM E-score” value of the first is higher: 0.316 for the first, -0.00306 for the second.

First: ACTGGATA
Second: ACTGGAGC
The “PBM E-score” value of the first is higher: 0.108 for the first, 0.0795 for the second.

Compared with ACTGGAGG, CGACTGTC is lower in “PBM E-score” value: 0.206 for the first, -0.252 for the second.

Compared with CTGCACAG, GCGCTAAA is higher in “PBM E-score” value: -0.0453 for the first, 0.232 for the second.

Going from CTTCAGCA to ATATATTA, the “PBM E-score” value rises from -0.0569 to 0.0581.

First: CTATATTA
Second: CTCTATTA
The “PBM E-score” value of the first is higher: 0.307 for the first, 0.154 for the second.

Going from GTTCATCA to CACCTAAA, the “PBM E-score” value rises from 0.108 to 0.266.

Going from TTCCTAAA to TACCTAAA, the “PBM E-score” value falls from 0.36 to 0.0795.

Compared with GTCCTAAA, AACCTAAA is higher in “PBM E-score” value: 0.21 for the first, 0.294 for the second.

Compared with ATCCTAAA, GGGAGTGA is lower in “PBM E-score” value: 0.211 for the first, -0.0739 for the second.

Compared with GTCCGCAC, AGATCCAA is higher in “PBM E-score” value: -0.0732 for the first, 0.186 for the second.

First: GGATCCAC
Second: CGATCCAC
The “PBM E-score” value of the first is higher: 0.302 for the first, -0.153 for the second.

First: AGATCCAC
Second: GGATCCAA
The “PBM E-score” value of the first is lower: 0.183 for the first, 0.299 for the second.

Going from CGATCCAA to TGGATTAA, the “PBM E-score” value rises from 0.0146 to 0.0316.

Compared with GTACTTGA, AAGAAAGG is higher in “PBM E-score” value: -0.209 for the first, -0.125 for the second.

Compared with ATGCGCTC, ACCCCGTA is lower in “PBM E-score” value: 0.0347 for the first, -0.0035 for the second.

Compared with AGAGCTTA, GAAGCACA is higher in “PBM E-score” value: -0.119 for the first, 0.117 for the second.

Compared with CATAGACG, GTAATTTA is higher in “PBM E-score” value: 0.0886 for the first, 0.109 for the second.

Going from CTAATTTC to CTAATTTA, the “PBM E-score” value rises from 0.189 to 0.291.

Compared with ATACCTTG, AAATTGGG is higher in “PBM E-score” value: -0.108 for the first, 0.295 for the second.

First: AAATTTTG
Second: CAATTTGG
The “PBM E-score” value of the first is lower: 0.088 for the first, 0.222 for the second.

Compared with AAAATTGC, ATTTTTGG is higher in “PBM E-score” value: -0.203 for the first, 0.186 for the second.

Compared with CAAATTGG, AAATTGGT is higher in “PBM E-score” value: 0.213 for the first, 0.226 for the second.

Compared with AAAATTGG, AATTTTGG is lower in “PBM E-score” value: 0.316 for the first, 0.287 for the second.

Going from AAATTTGG to CAATTGGG, the “PBM E-score” value falls from 0.301 to -0.0107.

First: AATTTTTG
Second: AGGGAATA
The “PBM E-score” value of the first is higher: 0.1 for the first, 0.0244 for the second.

Going from AATAGATC to CGATCTTA, the “PBM E-score” value falls from -0.0063 to -0.045.

First: GAGTTCAC
Second: ATGTGCCG
The “PBM E-score” value of the first is higher: -0.0309 for the first, -0.205 for the second.

Compared with ACCGCTTG, AGTTTAAT is higher in “PBM E-score” value: -0.0218 for the first, 0.0173 for the second.

First: ACACTCGT
Second: ATTTGGAG
The “PBM E-score” value of the first is lower: -0.152 for the first, 0.0526 for the second.

Going from CTTTGGAA to CTTTGGAC, the “PBM E-score” value falls from 0.282 to -0.147.

Compared with ATTTGGAA, GTTTGGAA is lower in “PBM E-score” value: 0.373 for the first, 0.202 for the second.

First: ATTTGGAC
Second: ATGCTAAC
The “PBM E-score” value of the first is higher: 0.166 for the first, 0.139 for the second.

Compared with AATCAGAC, AGCCCAGA is higher in “PBM E-score” value: 0.0464 for the first, 0.0713 for the second.

First: CTAGCACC
Second: CTAGCACA
The “PBM E-score” value of the first is higher: 0.31 for the first, -0.181 for the second.

Compared with CTAGCATC, ATAGCATC is lower in “PBM E-score” value: 0.315 for the first, 0.0848 for the second.

Going from CTAGCATA to ATAGCACC, the “PBM E-score” value rises from 0.017 to 0.159.

Compared with CCAGAGCG, ACCGGATC is higher in “PBM E-score” value: -0.144 for the first, 0.0302 for the second.

Compared with ACCGGACG, ACCGGAAT is lower in “PBM E-score” value: 0.32 for the first, 0.185 for the second.

First: ACCGGATG
Second: ACCGGATA
The “PBM E-score” value of the first is higher: 0.349 for the first, 0.00906 for the second.

Going from ACCGGAAC to ACCGGACT, the “PBM E-score” value falls from 0.203 to -0.0693.

With CCCGGACG the “PBM E-score” value was -0.0526.
